In PubChem BioAssay (NCATS):
Results filed as inconclusive are left out. Unless noted, the call rests on the fitted dose curve; in most records, active means well fitted curve in either direction with a large enough effect (not every such curve was filed as active); inconclusive means small, poorly fitted or top-dose-only effect, or another doubt; inactive means flat fitted curve, though single readings scatter.

What was measured:
[1] = AP1 Signaling Pathway (AID 357); conditions: ME-180 AP-1-bla reporter, EGF-induced, beta-lactamase ratio, 5 h; at 17.2 µM (top of the series) unless noted;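 further: ME-180 reporter cells stimulated with EGF at its EC50 level; on the % scale 0 is the no-effect control and ±100 the full control effect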
Procedure, shortened: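 Read-out was the 460nm/530nm emission ratio (excitation 405nm) after CCF4 loading for 2.5 hours at room temperature. Cells carried an AP-1-driven beta-lactamase reporter, were stimulated with EC50 EGF plus compound for 5 hours, and AC50 values came from titrations.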

[2] = NFAT Signaling Pathway (AID 444); conditions: Jurkat NFAT-bla M1, carbachol, beta-lactamase ratio, 5 h; at 17.2 µM (top of the series) unless noted;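 further: carbachol stimulus at about its EC50 of 1 µM final; on the % scale 0 is the no-effect control and ±100 the full control effect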
Procedure, shortened: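 Read-out: CCF4 FRET ratio (460 nm/530 nm) after 1 h RT dye loading, used for %activity and AC50 from titration series. Cells: Jurkat NFAT-β-lactamase/M1 line, treated with compound plus 1 uM carbachol for 5 h, 37 °C.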

[3] = Stat Signaling Pathway (AID 446); conditions: ME-180 (cervical carcinoma) SIE beta-lactamase reporter, IL-6 stimulated, 5 h; at 17.2 µM (top of the series) unless noted;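 further: ME-180 cervical cancer cells given 40 pM IL-6 alongside compound; SIE-controlled beta-lactamase reporter measured as 460/530 nm FRET emission ratio; on the % scale 0 is the no-effect control and ±100 the full control effect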
Procedure, shortened: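 Emission at 460 and 530 nm (excitation 405 nm) reports SIE-controlled beta-lactamase in ME-180 cells. Cells received compound with 40 pM IL-6 for 5 hrs at 37 C; data scaled between 300 pM IL-6 and 125 nM JAK-inhibitor controls.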

[4] = biological target: Glucocorticoid receptor (Homo sapiens) (UniProt P04150); assay: GR-GFP Redistribution (AID 450;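 active means compounds whose dose series gives a full or clear partial fitted curve of increased nuclear translocation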; further: potency means the concentration at half of the fitted maximal effect)
Chain of Glucocorticoid receptor (Homo sapiens) (P04150 whole entry, looked up): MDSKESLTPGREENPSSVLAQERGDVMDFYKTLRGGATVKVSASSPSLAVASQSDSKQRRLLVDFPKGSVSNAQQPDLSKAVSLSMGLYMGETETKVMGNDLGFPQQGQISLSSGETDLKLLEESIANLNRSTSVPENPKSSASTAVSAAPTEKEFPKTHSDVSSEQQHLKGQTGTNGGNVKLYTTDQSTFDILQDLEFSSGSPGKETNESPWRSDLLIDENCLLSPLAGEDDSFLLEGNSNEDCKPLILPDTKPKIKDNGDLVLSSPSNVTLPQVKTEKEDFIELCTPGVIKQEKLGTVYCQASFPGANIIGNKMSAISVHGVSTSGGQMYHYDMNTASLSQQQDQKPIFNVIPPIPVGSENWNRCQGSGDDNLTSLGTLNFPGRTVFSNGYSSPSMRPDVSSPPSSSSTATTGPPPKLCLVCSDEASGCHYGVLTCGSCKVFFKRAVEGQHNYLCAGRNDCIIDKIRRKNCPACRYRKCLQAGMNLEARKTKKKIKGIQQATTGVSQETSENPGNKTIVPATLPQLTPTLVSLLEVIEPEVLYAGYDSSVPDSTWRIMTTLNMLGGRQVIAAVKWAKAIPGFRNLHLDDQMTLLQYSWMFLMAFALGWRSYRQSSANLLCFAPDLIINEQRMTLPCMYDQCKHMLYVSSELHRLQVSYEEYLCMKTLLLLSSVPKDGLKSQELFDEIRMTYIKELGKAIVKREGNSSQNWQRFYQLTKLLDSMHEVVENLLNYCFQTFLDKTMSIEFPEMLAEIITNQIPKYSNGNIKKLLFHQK

COc1cc(N2C(=O)CSC23C(=O)Nc2ccccc23)cc(OC)c1OC (stereo not given)
inactive: activity change, negative = inhibition [1] 14.9% | activity change, negative = inhibition [2] 18.9% | activity, negative = inhibition [3] -2.69% | Potency [4] > 20.6 µM

C=CCOc1nc2c(c(=O)n(Cc3ccc(Cl)cc3)c(=O)n2C)n1C
inactive: activity change, negative = inhibition [1] -10.1% | activity change, negative = inhibition [2] 4.79% | activity, negative = inhibition [3] 9.68% | Potency [4] > 20.6 µM

Cc1cc(C)n(-c2ncnc3sc(C)c(C)c23)n1
inactive: activity change, negative = inhibition [1] -15.7% | activity change, negative = inhibition [2] -7.26% | activity, negative = inhibition [3] 6.68% | Potency [4] > 20.6 µM

COc1cc(/C=N/n2nnnc2N)ccc1O
inactive: activity change, negative = inhibition [1] -2.54% | activity change, negative = inhibition [2] -23.8% | activity, negative = inhibition [3] -1.69% | Potency [4] > 20.6 µM

COC(=O)C(NC(C)=O)(Nc1ccccc1)C(=O)OC
inactive: activity change, negative = inhibition [1] 2.11% | activity change, negative = inhibition [2] -1.66% | activity, negative = inhibition [3] 13.2% | Potency [4] > 20.6 µM

COc1cccc(-c2nnc3sc(-c4ccc(Cl)cc4)nn23)c1
inactive: activity change, negative = inhibition [1] 5.29% | activity change, negative = inhibition [2] -1.08% | activity, negative = inhibition [3] 11.1% | Potency [4] > 20.6 µM

Cc1ccc(-c2nnc(OCCN3CCOCC3)c3ccccc23)cc1
inactive: activity change, negative = inhibition [1] -9.96% | activity change, negative = inhibition [2] 5.38% | activity, negative = inhibition [3] -1.56% | Potency [4] > 20.6 µM

CC(=O)C1=C(O)C(=O)N(Cc2cccnc2)C1c1ccccc1Cl (stereo not given)
inactive: activity change, negative = inhibition [1] 3.06% | activity change, negative = inhibition [2] 3.26% | activity, negative = inhibition [3] 1.82% | Potency [4] > 20.6 µM

O=C(CSc1nc2ccccc2s1)Nn1cnnc1
inactive: activity change, negative = inhibition [1] 3.59% | activity change, negative = inhibition [2] 2.13% | activity, negative = inhibition [3] 5.58% | Potency [4] > 20.6 µM

CC1(C2(O)CC(c3ccccc3)ON2)CCCCC1 (stereo not given)
inactive: activity change, negative = inhibition [1] 11.4% | activity change, negative = inhibition [2] -10.5% | activity, negative = inhibition [3] -1.99% | Potency [4] > 20.6 µM

N#Cc1c(-c2ccco2)cc(C2CC2)nc1N
inactive: activity change, negative = inhibition [1] -6.96% | activity change, negative = inhibition [2] 9.72% | activity, negative = inhibition [3] -18.4% | Potency [4] > 20.6 µM

CC(C)C1Cc2c(sc3c2c(=O)n(-c2ccccc2)c2nncn32)CO1 (stereo not given)
inactive: activity change, negative = inhibition [1] -6.58% | activity change, negative = inhibition [2] -10.2% | activity, negative = inhibition [3] 5.31% | Potency [4] > 20.6 µM

C=C(C)C1Cc2c(C)nn(-c3nc(C)cc(C)n3)c2C1 (stereo not given)
inactive: activity change, negative = inhibition [1] -4.28% | activity change, negative = inhibition [2] 10.4% | activity, negative = inhibition [3] 0.182% | Potency [4] > 20.6 µM

COc1ccc(-n2ncc3c(NCCCn4ccnc4)ncnc32)cc1
inactive: activity change, negative = inhibition [1] -7.88% | activity change, negative = inhibition [2] -15.7% | activity, negative = inhibition [3] -5.95% | Potency [4] > 20.6 µM

CCCCOC(=O)c1[nH]c(C)c(C(=O)OC)c1C
inactive: activity change, negative = inhibition [1] -3.13% | activity change, negative = inhibition [2] 8.05% | activity, negative = inhibition [3] -9.04% | Potency [4] > 20.6 µM

Cc1ccc2[nH]c3c(N4CCOCC4)ncnc3c2c1
inactive: activity change, negative = inhibition [1] -7.05% | activity change, negative = inhibition [2] 18.4% | activity, negative = inhibition [3] -10.6% | Potency [4] > 20.6 µM

O=C1CC(NCc2ccncc2)C(=O)N1c1ccc(Cl)cc1 (stereo not given)
inactive: activity change, negative = inhibition [1] -15.8% | activity change, negative = inhibition [2] 13.2% | activity, negative = inhibition [3] -1.32% | Potency [4] > 20.6 µM

C(=N\n1cnnc1)/c1cccnc1
inactive: activity change, negative = inhibition [1] -4.05% | activity change, negative = inhibition [2] -13.4% | activity, negative = inhibition [3] 12.5% | Potency [4] > 20.6 µM

CCOC(=O)N1CCN(C(=O)c2cn(CC)c3cc(N4CCN(C)CC4)c(F)cc3c2=O)CC1
inactive: activity change, negative = inhibition [1] 8.43% | activity change, negative = inhibition [2] 7.68% | activity, negative = inhibition [3] 0.507% | Potency [4] > 20.6 µM

Cc1ccc(C2CC(c3cccs3)n3nc(N)nc3N2)cc1 (stereo not given)
inactive: activity change, negative = inhibition [1] 2.57% | activity change, negative = inhibition [2] 6.31% | activity, negative = inhibition [3] 3.76% | Potency [4] > 20.6 µM

CCN(CC)c1nc(C)c2c(c1C#N)CC(C)(C)OC2
inactive: activity change, negative = inhibition [1] -7.83% | activity change, negative = inhibition [2] -24.4% | activity, negative = inhibition [3] 7.18% | Potency [4] > 20.6 µM

O=C1CSC(=Nc2ccc(O)cc2)N1c1ccc(O)cc1
inactive: activity change, negative = inhibition [1] 24.5% | activity change, negative = inhibition [2] -9.67% | activity, negative = inhibition [3] 13.7% | Potency [4] > 20.6 µM

c1cncc(Oc2cccc(Oc3cccnc3)c2)c1
inactive: activity change, negative = inhibition [1] -6.49% | activity change, negative = inhibition [2] -3.08% | activity, negative = inhibition [3] 29.4% | Potency [4] > 20.6 µM

C=CCN(C(=O)CCC(=O)O)C1CC(=O)N(c2ccc(OC)cc2)C1=O (stereo not given)
inactive: activity change, negative = inhibition [1] 6.46% | activity change, negative = inhibition [2] -8.7% | activity, negative = inhibition [3] 5.71% | Potency [4] > 20.6 µM

COc1ccccc1C(=O)NCC(=O)n1nc(C)cc1C
inactive: activity change, negative = inhibition [1] -3.59% | activity change, negative = inhibition [2] -5.21% | activity, negative = inhibition [3] 10.4% | Potency [4] > 20.6 µM
